Bioassay records: PubChem BioAssay, National Center for Advancing Translational Sciences (NCATS)
IMPase Li inh = IMPase inhibition in cells with lithium potentiation | Potency, µM (titrated, usually from 59.4 µM), most hits filed as inhibitors | AID 1457 | CHO-M1 cells, IP1 TR-FRET (IP-One), carbachol + lithium | 210,000 compounds, 0.35% hits; active means well fitted curve in the direction sought with a large enough effect; inconclusive means small, poorly fitted or top-dose-only effect, or another doubt; inactive means no such curve, though single readings can be large; an effect the other way counts as inactive or inconclusive;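 further: IP1 builds up when IMPase is blocked and the TR-FRET signal falls; nearly all actives have a fitted effect of over 50% in size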
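Steps: plate 2000 CHO-M1 cells per well and culture 16–30 h; add compound and lithium; incubate 30 min, 37C; add d2-IP1 tracer and Eu cryptate anti-IP1 antibody in lysis buffer; read after 10 min at room temperature.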
12-hLO inh = blocks human 12-lipoxygenase activity. purified 12-hLO, xylenol orange hydroperoxide absorbance. 150,000 compounds, 0.12% hits. AID 1452. P18054. Potency, µM (highest dose often 57.1 µM), most hits filed as inhibitors; active means well fitted curve in the direction sought with a large enough effect; inconclusive means small, poorly fitted or top-dose-only effect, or another doubt; inactive means no such curve, though single readings can be large; an effect the other way counts as inactive or inconclusive; further: nearly all actives have a fitted effect of over 55% in size
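Hydroperoxide formation by human 12-lipoxygenase from 40 uM arachidonic acid was followed colorimetrically via ferric-xylenol orange complex, using the 573/405 nm absorbance ratio. Enzyme concentration was 150 nM, with 30 min reaction at room temperature.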
HPGD block = blocks human HPGD enzyme activity; Potency, µM, most hits filed as inhibitors; 150,000 compounds, 4.3% hits; purified HPGD, NADH fluorescence kinetic, PGE2 substrate
Target sequence (P15428 whole entry, looked up): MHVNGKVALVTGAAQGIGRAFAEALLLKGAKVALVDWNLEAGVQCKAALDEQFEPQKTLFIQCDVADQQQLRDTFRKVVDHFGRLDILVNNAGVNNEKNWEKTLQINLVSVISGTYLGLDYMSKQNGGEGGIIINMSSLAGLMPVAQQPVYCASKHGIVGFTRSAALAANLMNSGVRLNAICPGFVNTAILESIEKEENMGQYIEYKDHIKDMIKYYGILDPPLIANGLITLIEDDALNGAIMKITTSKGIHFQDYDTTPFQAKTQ
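NADH formation kinetics: reaction with 30 uM PGE2 and 1 mM NAD+ (final), 20 nM enzyme, Tris-HCl pH 8 with Tween 20, after 15 min compound preincubation at room temperature. Fluorescence change, last versus first of five reads.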
PNC inhibitor = inhibitors of perinucleolar compartment assembly. PC3M PTB-GFP, PNC prevalence imaging, 16 h; hits give low values. activity change (PNC), negative = inhibition, % at 10 µM. 140,000 compounds, 3.1% hits;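 active means readout at or below -70, meaning at least 70% loss of cells showing the perinucleolar compartment, a nuclear body marking cancer cells; inconclusive means readout between -30 and a set limit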
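PC3M cells stably expressing PTB-GFP, 750–1000 cells/well, treated 16 h at 37 °C with compound (23 nl of library stock), in duplicate. After paraformaldehyde fixation and Hoechst stain, imaged at 20x; PNC prevalence scored by image analysis.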
ALDH1A1 block = ALDH1A1 (human) enzyme inhibition | 220,000 compounds, 7.3% hits | Potency, µM (series often up to 75.3 µM), actives largely listed as inhibitors | P00352 | AID 1030 | Purified ALDH1A1, NADH fluorescence, propionaldehyde substrate
IMPase inh = cell-permeable inhibitors of inositol monophosphatase (IMPase); inhibition (IP1 accumulation), % at 46.1 µM; CHO-M1 cells, IP1 accumulation, HTRF TR-FRET ratio; 120,000 tested, under 10 active; P97697; active means well fitted curve in the direction sought with a large enough effect in the signal ratio, not every such curve was filed as active; inconclusive means small, poorly fitted or top-dose-only effect, or a change in a side signal; inactive means no such curve, though single readings can be large or run the other way; the % refers to the signal ratio;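 further: cells stimulated with carbachol in lithium chloride buffer; higher means more IMPase inhibition seen as more IP1 and lower FRET ratio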
Target sequence (P97697 whole entry, looked up): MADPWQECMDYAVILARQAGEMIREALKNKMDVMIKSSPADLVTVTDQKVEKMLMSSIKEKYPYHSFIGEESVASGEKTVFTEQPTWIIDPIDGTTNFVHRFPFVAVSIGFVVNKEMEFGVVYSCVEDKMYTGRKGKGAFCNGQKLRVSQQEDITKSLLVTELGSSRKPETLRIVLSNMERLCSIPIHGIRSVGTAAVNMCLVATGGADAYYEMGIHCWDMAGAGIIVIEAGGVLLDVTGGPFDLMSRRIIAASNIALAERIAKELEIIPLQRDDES
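In this qHTS, compounds (final up to 46 uM) act on CHO-M1 cells that are then activated through the M1 receptor with carbachol, in pH 7.4 buffer containing 50 mM LiCl, for 30 min. IP1 accumulation is quantified by the IP-One immunoassay.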
Each line names hits and unclear results; the compound was inactive in the other large screens; ! = not active in a repeat. Sampled rows, rich in hits. Any-hit rate of the full collection: about 11%. Unless noted, the call rests on the fitted dose curve; in most records, active means well fitted inhibition curve with a large enough effect (not every such curve was filed as active); inconclusive means small, poorly fitted or top-dose-only effect, or another doubt; inactive means no such curve, though single readings can be large or run the other way.

Cc1cccc(NC(=O)c2sc3nc(N4CCOCC4)c4c(c3c2N)CC(C)(C)OC4)c1	none (no result: IMPase Li inh, 12-hLO inh, HPGD block, PNC inhibitor, ALDH1A1 block)
COC(=O)c1cccc(NC(=O)c2cc(OC)c(OC)c(OC)c2Br)c1	HPGD block inconclusive, ALDH1A1 block 40µM (no result: IMPase inh)
O=C(c1ccc(Cl)c([N+](=O)[O-])c1)N(c1ccccn1)c1ccccn1	PNC inhibitor inconclusive (no result: IMPase inh)
Cc1cccc(OCCCn2c(=O)oc3ccc(C)cc32)c1	none (no result: 12-hLO inh, HPGD block, PNC inhibitor, IMPase inh)
Cc1ccc(C(=O)N2CC(C)OC(C)C2)c(Cl)c1 (stereo unspecified)	HPGD block 16µM, ALDH1A1 block inconclusive
CCOC(=O)C1=C(O)/C(=C\c2cccc(OC)c2)N=C1C	PNC inhibitor inconclusive
O=C(Cn1cc(C(=O)C(F)(F)F)c2ccccc21)N1CCCCCC1	none (no result: IMPase Li inh, 12-hLO inh, HPGD block, PNC inhibitor, ALDH1A1 block)
COc1cc(C2c3c(n[nH]c3C)C(=O)N2c2ccc(Br)cc2)ccc1O (stereo unspecified)	none
O=C1C2Sc3[nH]c(=O)sc3C(c3ccccc3)C2C(=O)N1c1ccccc1 (stereo unspecified)	ALDH1A1 block inconclusive
Cc1c(C(=O)OCC(C)C)[nH]c2c1C(=O)CC(c1ccco1)C2 (stereo unspecified)	PNC inhibitor -88, ALDH1A1 block 11µM
O=C(Nc1ccc2c(c1)OCCO2)C1CCN(S(=O)(=O)c2cccc3nsnc23)CC1	PNC inhibitor -81, ALDH1A1 block inconclusive
Cc1ccccc1N(CC(N)=O)S(C)(=O)=O	none
Fc1ccc(NC(=S)Nc2cc(-c3ccccc3)[nH]n2)cc1Cl	ALDH1A1 block 1.4µM (no result: 12-hLO inh, HPGD block, PNC inhibitor, IMPase inh)
O=C1CCC(=O)N1c1nc2n(n1)C(c1ccccc1)C=C(c1ccc(Br)cc1)N2 (stereo unspecified)	IMPase Li inh 11.2µM, HPGD block inconclusive, ALDH1A1 block inconclusive
Cc1ccc(C2CC2c2n[nH]c(=S)n2-c2ccc(C)cc2)cc1 (stereo unspecified)	HPGD block inconclusive, ALDH1A1 block inconclusive
O=C(O)CC1(CC(=O)Nc2ccc(F)c(Cl)c2)CCCCC1	ALDH1A1 block 4µM (no result: IMPase Li inh, 12-hLO inh, HPGD block, PNC inhibitor, IMPase inh)
COc1ccc2c(Cl)cc(NC(=S)Nc3ccccc3)nc2c1	none (no result: PNC inhibitor, IMPase inh)
CC(C)CCNC(=O)c1cccc(Nc2nc3ccccc3n3nnnc23)c1	none (no result: IMPase Li inh, 12-hLO inh, HPGD block, PNC inhibitor, ALDH1A1 block)
O=C1CC(c2ccc(F)cc2)C(n2cncn2)C(O)=C1C1NCCc2ccccc21 (stereo unspecified)	none (no result: 12-hLO inh, HPGD block, PNC inhibitor, IMPase inh)
COc1ccc(-n2c(=O)c(-c3ccc(Cl)cc3)nc3cnc(N4CCNCC4)nc32)cc1	ALDH1A1 block inconclusive (no result: 12-hLO inh, HPGD block, PNC inhibitor, IMPase inh)
OCCOCCn1c2ccccc2c2ccccc21	PNC inhibitor -139
COc1cc2[nH]c(=S)n(CC3CCCO3)c(=O)c2cc1OC (stereo unspecified)	ALDH1A1 block 7.94µM
N#C/C(=C\c1ccc[nH]1)S(=O)(=O)c1ccccc1	HPGD block 4.47µM
O=C(Nc1cc(SCCO)cc([N+](=O)[O-])c1)c1ccc(Br)o1	none (no result: IMPase inh)
COC(=O)Cn1cccc1C(=O)c1ccccc1	PNC inhibitor inconclusive
COc1cccc(Cn2c(=O)c(C)nc3cnc(N4CCOCC4)nc32)c1	ALDH1A1 block inconclusive (no result: PNC inhibitor, IMPase inh)
C/C(=N\Nc1ncc(Cl)cc1Cl)c1ccc(C#N)cc1	none (no result: 12-hLO inh, HPGD block, PNC inhibitor, IMPase inh)
Cc1sc2ncnc(NCC3CCCO3)c2c1C (stereo unspecified)	none
O=C(CCCn1c(=O)[nH]c2cc(Cl)ccc2c1=O)NCC1CCCO1 (stereo unspecified)	PNC inhibitor -118.9
O=C1CCCC2[C@@H]3CCC[N@+]4([O-])CCC[C@H](CN12)C34 (stereo partly specified)	none (no result: 12-hLO inh, PNC inhibitor, IMPase inh)
CCN(CC)c1ccc(NC(=O)CCS(=O)(=O)c2cccc3nsnc23)c(C)c1	ALDH1A1 block 28µM (no result: 12-hLO inh, HPGD block, PNC inhibitor, IMPase inh)
CCCC(C(=O)NCC1CCCO1)N(Cc1ccco1)C(=O)CNS(=O)(=O)c1ccccc1 (stereo unspecified)	ALDH1A1 block 11µM
COc1ccc(CNC(=O)C2CCN(S(=O)(=O)c3ccc(F)cc3)CC2)cc1	none (no result: IMPase Li inh, 12-hLO inh, HPGD block, PNC inhibitor, ALDH1A1 block)
CC(=O)N1CCc2ccc(C(=O)CN3CCN(c4cccc(C)c4C)CC3)cc21	ALDH1A1 block 8.91µM
Cc1cc(C)cc(Oc2ccccc2/C=N\O)c1	HPGD block 22µM, PNC inhibitor inconclusive
CCN(CC)S(=O)(=O)c1cc(NS(=O)(=O)c2cccc(Cl)c2Cl)ccc1C	ALDH1A1 block 7.9µM (no result: IMPase inh)
CCOC(=O)c1c(N2C(=O)Nc3ccccc3N2O)sc2c1CCCC2	none (no result: IMPase inh)
CC(C)(C)CC(=O)Nc1nnc(-c2cccs2)s1	IMPase Li inh 11µM, HPGD block inconclusive, PNC inhibitor inconclusive, ALDH1A1 block inconclusive
O=C(CCS(=O)(=O)c1cccc2nsnc12)N1CCN(C(=O)c2ccco2)CC1	ALDH1A1 block 25µM
CC[C@@H](c1ccccc1)n1c(=O)n2n(c1=O)[C@H]1[C@H](O)[C@H]3O[C@H]3C(=O)[C@H]1CC2	none (no result: IMPase Li inh, 12-hLO inh, HPGD block, PNC inhibitor, IMPase inh)
